# SW480 rereplic = DNA re-replication induction in SW480 cells; SW480 DNA re-replication, Hoechst DNA content imaging, 48 h; Potency, µM (series often up to 46.1 µM), hits mostly activators; 340,000 tested, 1.8% active; also: nearly all actives have a fitted effect of over 55% in size
#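 DNA re-replication was detected as more nuclei of elevated Hoechst intensity after 48 hr exposure to compound (23 nL pinned per well of 250 cells).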
# MCF10A rerep = inducers of DNA re-replication in MCF 10A breast cells | MCF 10A DNA re-replication, Hoechst nuclear intensity, 48 h | Potency, µM (doses to about 46.1 µM), hits mostly activators | 350,000 tested, 2.9% active; also: nearly all actives have a fitted effect of over 50% in size
# RORgamma inh = blocks mouse ROR gamma transcriptional activity; P51450; Drosophila S2 Gal4-RORgamma UAS-luciferase reporter, 20 h; Potency, µM (doses to about 53.6 µM), most hits filed as inhibitors; 310,000 tested, 5.4% active; also: nearly all actives have a fitted effect of over 60% in size
# Target sequence (P51450 whole entry, looked up, the tested form may be a part): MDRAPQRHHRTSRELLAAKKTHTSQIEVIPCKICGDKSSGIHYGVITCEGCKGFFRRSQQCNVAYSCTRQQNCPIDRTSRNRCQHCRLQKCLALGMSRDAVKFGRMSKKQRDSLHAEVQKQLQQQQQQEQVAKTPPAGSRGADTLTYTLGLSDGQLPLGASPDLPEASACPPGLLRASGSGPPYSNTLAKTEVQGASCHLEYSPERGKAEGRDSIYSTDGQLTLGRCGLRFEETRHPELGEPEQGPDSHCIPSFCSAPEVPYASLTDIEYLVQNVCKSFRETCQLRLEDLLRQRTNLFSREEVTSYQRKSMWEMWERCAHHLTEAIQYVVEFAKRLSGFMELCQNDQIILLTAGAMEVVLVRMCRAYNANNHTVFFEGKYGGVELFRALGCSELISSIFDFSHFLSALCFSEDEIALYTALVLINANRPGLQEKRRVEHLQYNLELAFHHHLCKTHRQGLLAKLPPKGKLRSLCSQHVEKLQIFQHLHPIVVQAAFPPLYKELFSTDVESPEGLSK
#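 Using a luciferase readout, inhibitors were identified by reduced reporter activity in Drosophila cells coexpressing a copper-inducible Gal4–ROR gamma fusion and UAS-driven Photinus luciferase, incubated 20 hr after 700 uM copper sulfate.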
# ELG1 repair inh = inhibitors of ELG1-dependent DNA repair in HEK293T cells | 330,000 tested, 2.3% active | HEK293T ELG1-luciferase reporter, luminescence, 16 h; DNA damage induced by 5-fluorouridine | AID 504467 | Potency, µM (doses to about 46.1 µM), actives largely listed as inhibitors; also: nearly all actives have a fitted effect of over 55% in size
#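 DMSO vehicle served as the neutral condition. Each well held 2,000 cells given 5-fluorouridine plus compound; after 16 hr at 37 °C/5% CO2, ONE-Glo was added and luciferase measured 30 min later.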
# Gal4-VP16 FLuc = counter-screen for ROR gamma inhibitors: Gal4-VP16 reporter; Drosophila S2 Gal4-VP16 UAS-luciferase, luminescence, 20 h; Potency, µM (series often up to 53.6 µM), usual class: inhibitors; 310,000 tested, 3.5% active; AID 2546;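 also: Gal4-VP16 expression switched on by copper sulfate through the metallothionein promoter; nearly all actives have a fitted effect of over 50% in size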
# Numbers stand for hits; . = inactive; ? = inconclusive; / = not tested or not shown; [ ] = another dose, or the depositor's remark. In the library only some 10% were active in any assay of this set; here they are far more common. Calls follow the shape of the dose curve; as a rule, active = well fitted curve in the direction sought with a large enough effect; inconclusive = small, poorly fitted or top-dose-only effect, or another doubt; inactive = no such curve, though single readings can be large; an effect the other way counts as inactive or inconclusive.
SMILES,SW480 rereplic,MCF10A rerep,RORgamma inh,ELG1 repair inh,Gal4-VP16 FLuc
O=[N+]([O-])c1ccc(O)c(/C=N/Nc2nc3ccccc3[nH]2)c1,.,8.2µM,6.3µM,?,5.6µM
Cn1c(=O)n(CC(=O)OCc2ccccc2)c(=O)c2c1nc1n2CCCN1C1CCCCC1,.,9.2µM,/,/,/
COc1ccc(Oc2ncc3nc(-c4ccc(F)cc4)c(=O)n(Cc4cccs4)c3n2)cc1,/,/,.,/,.
COC(=O)Cc1ccc2sc(-c3ccccc3)nc2c1,.,.,?,?,16µM
C=CCN(C(=O)c1csnn1)C(C(=O)NC1CCCCC1)c1ccccc1 (stereo unspecified),.,.,.,.,.
Cn1c(COc2ccccc2Br)nc2ccccc21,.,.,13µM,?,?
COc1ccc(CC(=O)OCC(=O)NCc2ccc(F)cc2)cc1,.,.,/,.,/
COC(=O)c1ccc(C(NC(=O)OCc2ccccc2)/C(=C/[C@@H](C)C(=O)N(C)Cc2ccccc2)c2cccnc2)cc1 (stereo partly specified),/,/,.,/,.
COc1ccc(CCn2c(=N)c(C(=O)NCCN3CCOCC3)cc3c(=O)n4ccccc4nc32)cc1OC,.,.,.,.,.
CCN(CC(=O)Nc1c(F)cccc1F)C(=O)c1cc2c(cc1Cl)N1CCCCCC1=NS2(=O)=O,.,.,/,.,/
COc1ccc2[nH]c(CN3CCC(CO)(CCOc4ccccc4)CC3)c(C)c2c1,.,21µM,.,?,.
Cc1ccc(Oc2ncnc(N)c2[N+](=O)[O-])cc1C,.,?,.,.,.
COC(=O)c1ccc(Oc2nc(NC(C)(C)C)nc(N3CCOCC3)n2)cc1,/,/,.,.,.
COc1ccc(N2CCN(CC(=O)N3c4ccccc4CC3C)CC2)cc1 (stereo unspecified),.,.,.,?,.
CCOc1ccc(-n2c([S-])c(C(=O)Nc3ccc(S(=O)(=O)N4CCOCC4)cc3)[n+]3cc(C(N)=O)ccc23)cc1,.,.,.,.,.
O=[N+]([O-])c1ccccc1-c1ccc(C(=S)N2CCCCC2)o1,.,.,.,?,.
COc1ccccc1-c1noc(Cn2cc(S(=O)(=O)N3CCCC3)ccc2=O)n1,.,.,/,?,/
COc1ccccc1P(=O)(Cc1ccccc1)c1ccccc1 (stereo unspecified),.,.,.,.,.
O=C(NC(=S)NC1C2CC3CC(C2)CC1C3)c1ccccc1 (stereo unspecified),.,?,1.6µM,.,1.8µM
COc1ccc(Cl)cc1NC(=O)CN(C)CC(=O)Nc1cccc(S(=O)(=O)N2CCCC2)c1,.,?,/,?,/
COc1ccc(C(=O)NC(=S)N(C)Cc2ccccc2)cc1Br,.,.,0.398µM,.,0.708µM
O=C(Nc1ccccc1C(=O)N/N=C/c1ccc(F)cc1)c1ccccc1Br,.,.,10µM,.,?
CCC/C(=N/NC(=O)c1cccc(Cl)c1)c1ccccc1,.,.,13µM,.,?
CCOc1ccc(/C=N/Nc2ccc(Cl)nn2)c(O)c1,0.18µM,?,1.6µM,.,2µM
Cc1cc[n+](C(C)C(=O)c2ccc(-c3ccccc3)cc2)cc1 (stereo unspecified),.,.[9.22 µM],?,2.1µM,10µM
SMILES,SW480 rereplic,MCF10A rerep,RORgamma inh,ELG1 repair inh,Gal4-VP16 FLuc
C=CCn1c(SCc2cc(C(C)=O)ccc2OCC)nc2ccccc2c1=O,1.8µM,1µM,.,?,.
C=CCn1c(NC(=O)c2ccco2)nc2ccccc21,.,.,4µM,.,3.5µM
COc1ccc(CCCc2nnc(SCc3nc4ccccc4c(=O)[nH]3)n2C)cc1C,.,.,.,.,.
COc1ccc(OC)c(CCNC(=O)c2ccc3c(=O)[nH]c4c(C(=O)NC(C)C)sc(=S)n4c3c2)c1,.,?,?,10µM,.
NNC(=O)[C@H](Cc1ccccc1)NC(=O)NCCc1ccccc1,.,.,.,.,.
CCOC(=O)N1CCN(C(=O)COc2cccc3c2CCN(Cc2ccccc2C)C3=O)CC1,.,.,?,?,.
O=C(Nc1ccc(Nc2ccccc2)cc1)c1c(F)c(F)c(F)c(F)c1F,.,.,.[1.91 µM],?,?
CCOc1ccc(C(=O)Nc2ccc(Cc3ccncc3)cc2)cc1Br,16.4µM,?,.,?,.
COc1cccc(C2=NOC(C(=O)Nc3cccnc3Cl)C2)c1OC (stereo unspecified),.,.,.,?,.
CC(C)CCOc1ccc(C(=O)NCC(c2cccs2)N2CCOCC2)cc1 (stereo unspecified),.,.,/,.,/
O=C(c1ccccc1Br)N1CCn2c1nc1ccccc12,.,3.66µM,.,.,.
CCn1cc(CN2CCC(n3nccc3NC(=O)C(OC)c3ccccc3)CC2)cn1 (stereo unspecified),.,.,/,/,/
COc1ccc(CNc2cc(-c3ccoc3)ncn2)c(OC)c1,/,/,.,/,.
O=C(CN1CCc2ccccc21)NN1CC(=O)N(c2ccccc2)CC1=O,.,.,.,.,.
Cc1cc(C)c(C)c(S(=O)(=O)N[C@@H](C)C(=O)OCC(N)=O)c1C,.,.,.,.,.
O=C(/C=C/c1ccco1)NC(=S)Nc1cccc(-c2nc3ccccc3o2)c1,9.2µM,3.66µM,2.24µM,?,12.6µM
O/N=C/c1ccc2cccc(OCc3ccccc3)c2n1,.,.,.,.,.
Cc1c(C(C)NC(=O)c2cc(COc3cccc4cnccc34)on2)cnn1C (stereo unspecified),.,.,.,3.7µM,13µM
O=S(=O)(NCc1cc(-c2ccccc2)no1)c1ccccc1Cl,?,.,.,.,.
Cc1cc(NC(=O)CCCSc2nc(-c3ccco3)cc(C(F)(F)F)n2)no1,.,.,.,?,.
Cn1c(O)c(N=NC(=O)C2COc3ccccc3O2)c2ccccc21 (stereo unspecified),.,.,.,.,.
O=C(Nc1ccccc1C(=O)N1CCCC1)c1ccc(Cl)cc1Cl,.,.,.,.,.
CCOc1ccc(N(CC(=O)N2CCCCCC2)S(C)(=O)=O)cc1,.,.,/,.,/
O=C(COc1ccccc1)NNC(=O)c1ccc(Cl)cc1,?,.,/,.,/
Cc1cccc(OCC(=O)Nc2ccc3c(c2)nc(CCN2CCN(c4ccccn4)CC2)n3C)c1,?,.,.,15µM,.
O=C(c1ccc(Cl)cc1Cl)n1nnc2ccccc21,/,/,.,/,.
